PubChem BioAssay (NCATS)
Results filed as inconclusive are left out. Entries that show only a call come without a potency. The source made the active and inactive calls. Calls follow the shape of the dose curve; as a rule, active = well fitted inhibition curve with a large enough effect; inconclusive = small, poorly fitted or top-dose-only effect; inactive = no such curve, though single readings can be large or run the other way.

Molecular target: Retinaldehyde dehydrogenase 3 (Homo sapiens) (UniProt P47895)
Assay: qHTS for Inhibitors of the Aldehyde Dehydrogenase Family (ALDH1A3) Confirmatory screens (AID 2061311); also: nearly all actives have a fitted effect of over 60% in size; also: potency is read from the fitted curve at half-maximal effect
Details: ALDH inhibition qHTS; series mostly up to 46 µM
In the case of COC(=O)[C@@]1(c2ccc(C)cc2)C[C@H]1CN1CCC(O)(c2ccccc2)CC1, the Potency is reported as “inactive”.
With NC(N)=NCCC[C@H](NC(=O)c1sccc1NS(=O)(=O)c1cccc2nsnc12)C(=O)O the Potency was “inactive”.
For COc1cc(O)c2c(c1)C1OC1C[C@H](O)[C@H](O)C(=O)/C=C\C[C@H](C)OC2=O (some centres undefined), the Potency was “inactive”.
With COc1cc2c3c(cc4ccccc4c3c1O)NC2=O the Potency was 14.2 µM (active).
For CCCCC1CCN(CCCN2C(=O)CCc3ccccc32)CC1, the Potency was “inactive”.

Molecular target: Retinaldehyde dehydrogenase 3 (Homo sapiens) (UniProt P47895)
Assay: qHTS for Inhibitors of the Aldehyde Dehydrogenase Family (ALDH1A3) Validation screen (AID 2061312); also: nearly all actives have a fitted effect of over 45% in size
Details: ALDH1A3 enzyme inhibition qHTS validation, fluorescence; series mostly up to 84.7 µM
For CCCC1O[C@@H]2C[C@H]3[C@@H]4CCC5=CC(=O)C=C[C@]5(C)[C@H]4[C@@H](O)C[C@]3(C)[C@]2(C(=O)CO)O1 (some centres undefined), the Potency was “inactive”.
For O=c1[nH]cc(F)c(=O)[nH]1, the Potency was “inactive”.
In the case of Nc1nc2ccc(OC(F)(F)F)cc2s1, the Potency is reported as “inactive”.
In the case of N[C@H](CCCP(=O)(O)O)C(=O)O, the Potency is reported as “inactive”.
For COC(=O)[C@@]1(c2ccc(C)cc2)C[C@H]1CN1CCC(O)(c2ccccc2)CC1, the Potency was “inactive”.
For CN1CCN(c2nc3cc(C(F)(F)F)ccc3n3cccc23)CC1, the Potency was “inactive”.
In the case of O=[N+]([O-])c1cccc2c(Br)[nH]nc12, the Potency is reported as “inactive”.
For NC(N)=NCCC[C@H](NC(=O)c1sccc1NS(=O)(=O)c1cccc2nsnc12)C(=O)O, the Potency was “inactive”.
For CC(C)(C)c1ccc(C(=O)CCCN2CCC(OC(c3ccccc3)c3ccccc3)CC2)cc1, the Potency was “inactive”.
With OC(CCN1CCCCC1)(c1ccccc1)C1CC2C=CC1C2 (centres undefined) the Potency was “inactive”.
With CCOC(=O)c1ncn2c1CN(C)C(=O)c1cc(F)ccc1-2 the Potency was “inactive”.
In the case of COc1cc(O)c2c(c1)C1OC1C[C@H](O)[C@H](O)C(=O)/C=C\C[C@H](C)OC2=O (some centres undefined), the Potency is reported as “inactive”.
With COc1ccc(CCN(C)CCCC(C#N)(c2ccc(OC)c(OC)c2)C(C)C)cc1OC (centres undefined) the Potency was “inactive”.
In the case of CCOC(=O)C(C)(C)Oc1ccc(Cl)cc1, the Potency is reported as “inactive”.
For CN(C)CCCN1c2ccccc2CCc2ccc(Cl)cc21, the Potency was “inactive”.
With OC[C@H]1O[C@@H](n2cnc3c(NC4CCCC4)ncnc32)[C@H](O)[C@@H]1O the Potency was “inactive”.
For CCCCOC(=O)NS(=O)(=O)c1sc(CC(C)C)cc1-c1ccc(Cn2c(CC)nc3c(C)cc(C)nc32)cc1, the Potency was “inactive”.
With c1ccc2c(c1)CCC[C@H]2Nc1nc2ccccc2[nH]1 the Potency was “inactive”.
In the case of CCC(C)N(C)C(=O)c1cc2ccccc2c(-c2ccccc2Cl)n1 (centres undefined), the Potency is reported as “inactive”.
With O=c1[nH]ccc2c(O)cccc12 the Potency was “inactive”.
With C[C@H]1CC2C3CCC4=CC(=O)C=C[C@]4(C)[C@@]3(Cl)[C@@H](O)C[C@]2(C)[C@@]1(O)C(=O)CO (some centres undefined) the Potency was “inactive”.
For CN1C2CCC1CC(OC(c1ccccc1)c1ccccc1)C2 (centres undefined), the Potency was “inactive”.
For NC(=O)c1cccc(N)c1, the Potency was “inactive”.
With CC1CCN(CC[C@H]2CCCN2S(=O)(=O)c2cccc(O)c2)CC1 the Potency was “inactive”.
For CCc1cccc(N(C)C(N)=Nc2cccc3ccccc23)c1, the Potency was “inactive”.
With NC(=O)c1ccc2[nH]ccc2c1 the Potency was “inactive”.
In the case of NC(=NCc1ccccc1)NC(=O)c1nc(Cl)c(N)nc1N, the Potency is reported as “inactive”.
With CCCCC1CCN(CCCN2C(=O)CCc3ccccc32)CC1 the Potency was “inactive”.
With O=P(O)(O)C(Cl)(Cl)P(=O)(O)O the Potency was “inactive”.

Molecular target: Retinal dehydrogenase 2 (Homo sapiens) (UniProt O94788)
Assay: qHTS for Inhibitors of the Aldehyde Dehydrogenase Family (ALDH1A2) Confirmation screens (AID 2061314); also: nearly all actives have a fitted effect of over 65% in size
Details: ALDH1A2 enzyme inhibition qHTS confirmation; series mostly up to 45.9 µM
With COC(=O)[C@@]1(c2ccc(C)cc2)C[C@H]1CN1CCC(O)(c2ccccc2)CC1 the Potency was “inactive”.
For NC(N)=NCCC[C@H](NC(=O)c1sccc1NS(=O)(=O)c1cccc2nsnc12)C(=O)O, the Potency was “inactive”.
In the case of CCCCC1CCN(CCCN2C(=O)CCc3ccccc32)CC1, the Potency is reported as “inactive”.

Molecular target: Retinaldehyde dehydrogenase 3 (Homo sapiens) (UniProt P47895)
Assay: qHTS for Inhibitors of the Aldehyde Dehydrogenase Family (ALDH1A3) Primary screen (AID 2061315)
Details: ALDH inhibition qHTS; series mostly up to 56 µM
With COC(=O)[C@@]1(c2ccc(C)cc2)C[C@H]1CN1CCC(O)(c2ccccc2)CC1 the Potency was “inactive”.
In the case of NC(N)=NCCC[C@H](NC(=O)c1sccc1NS(=O)(=O)c1cccc2nsnc12)C(=O)O, the Potency is reported as “inactive”.
With CCCCC1CCN(CCCN2C(=O)CCc3ccccc32)CC1 the Potency was “inactive”.

Molecular target: Aldehyde dehydrogenase 1A1 (Homo sapiens) (UniProt P00352)
Assay: qHTS for Inhibitors of the Aldehyde Dehydrogenase Family (ALDH1A1) Confirmatory screens (AID 2061316); also: nearly all actives have a fitted effect of over 65% in size
Details: ALDH inhibition qHTS; series mostly up to 47.3 µM
For COC(=O)[C@@]1(c2ccc(C)cc2)C[C@H]1CN1CCC(O)(c2ccccc2)CC1, the Potency was “inactive”.
For NC(N)=NCCC[C@H](NC(=O)c1sccc1NS(=O)(=O)c1cccc2nsnc12)C(=O)O, the Potency was “inactive”.
For CCCCC1CCN(CCCN2C(=O)CCc3ccccc32)CC1, the Potency was “inactive”.

Test system: not listed separately
Assay: BET inhibitor-based combinations targeting novel dependencies in MECOM-rearranged (r) AML: SET-2 cell line (AID 2202231); also: nearly all actives have a fitted effect of over 35% in size; also: potency is read from the fitted curve at half-maximal effect
Details: SET-2 AML cells viability, CellTiter-Glo luminescence, 48 h; viability: hits give low values, concentration not given here
Summary of the method: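 A 48 hr incubation preceded viability reading by CellTiter-Glo, with 15 min room-temperature development. Dose series had 11 points; normalization used DMSO and empty wells; AUC was computed and mean-centered per line as Z-AUC.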
With O=c1[nH]cc(F)c(=O)[nH]1 the Potency was 10.5 µM (active).
With Nc1nc2ccc(OC(F)(F)F)cc2s1 the viability was 89.4% (inactive).
In the case of OC(CCN1CCCCC1)(c1ccccc1)C1CC2C=CC1C2 (centres undefined), the viability is reported as 97.6% (inactive).
For CCOC(=O)c1ncn2c1CN(C)C(=O)c1cc(F)ccc1-2, the viability was 114% (inactive).
For O=c1c(O)c(-c2ccc(O)c(O)c2)oc2cc(O)cc(O)c12, the viability was 113% (inactive).
For CN1CCN(CCCN2c3ccccc3Sc3ccc(C(F)(F)F)cc32)CC1, the Potency was 16.6 µM (active).
With COc1ccc(CCN(C)CCCC(C#N)(c2ccc(OC)c(OC)c2)C(C)C)cc1OC (centres undefined) the viability was 94.7% (inactive).
For CCOC(=O)C(C)(C)Oc1ccc(Cl)cc1, the viability was 112% (inactive).
For O=Nc1c(-c2c(O)[nH]c3cc(Br)ccc23)[nH]c2ccccc12, the Potency was 5.25 µM (active).
In the case of NC(=O)OCC(COC(N)=O)c1ccccc1, the viability is reported as 119% (inactive).
With OCCN1CCN(CCCN2c3ccccc3Sc3ccc(C(F)(F)F)cc32)CC1 the Potency was 20.9 µM (active).
In the case of O=C(Nc1nc2ccccc2n1CCN1CCOCC1)c1cccc([N+](=O)[O-])c1, the viability is reported as 112% (inactive).
For CCC(C)N(C)C(=O)c1cc2ccccc2c(-c2ccccc2Cl)n1 (centres undefined), the viability was 102% (inactive).
With NC(=O)c1cccc(N)c1 the viability was 120% (inactive).
For NC(=O)c1ccc2[nH]ccc2c1, the viability was 107% (inactive).
With O=C(c1ccccc1)c1ccc2n1CCC2C(=O)O (centres undefined) the viability was 104% (inactive).
